Source: PubChem BioAssay AID624101 (Broad Institute, 2012)
About 120 (0.17%) of roughly 70,000 compounds were called active. The sample as a whole holds a higher share of actives than the screen did. Values without a mark were called inactive. No stated cut-off is given here; in the data, active means inhibition above about 34%; inconclusive means no clear call, values can overlap the other calls; inactive means below about 11%.

Molecular target: Isocitrate dehydrogenase [NADP] cytoplasmic (Homo sapiens) (UniProt O75874)
Experiment: PubChem AID 624101;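 further: 0% = DMSO and 100% = no enzyme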
Details: IDH1 R132H reductase, diaphorase/resazurin fluorescence, 60 min; at 10 µM; stronger effect = higher value

Chain of Isocitrate dehydrogenase [NADP] cytoplasmic (Homo sapiens) (O75874 whole entry R132H): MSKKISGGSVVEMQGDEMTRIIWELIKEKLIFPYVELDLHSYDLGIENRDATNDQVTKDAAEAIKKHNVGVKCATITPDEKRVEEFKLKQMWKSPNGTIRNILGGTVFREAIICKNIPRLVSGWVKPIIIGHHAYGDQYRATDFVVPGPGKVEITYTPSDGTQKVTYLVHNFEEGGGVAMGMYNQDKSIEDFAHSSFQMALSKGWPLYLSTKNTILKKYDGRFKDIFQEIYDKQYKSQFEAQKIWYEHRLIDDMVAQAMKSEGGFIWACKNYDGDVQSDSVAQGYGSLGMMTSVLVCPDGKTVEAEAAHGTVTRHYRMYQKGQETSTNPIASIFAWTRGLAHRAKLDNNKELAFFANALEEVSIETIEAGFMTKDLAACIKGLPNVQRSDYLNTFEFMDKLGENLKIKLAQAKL

Going from `COc1cccc(-c2ccc3c(c2)O[C@H](CN(C)C(=O)C2CCOCC2)[C@H](C)CN([C@H](C)CO)S3(=O)=O)c1` to `C/C=C/c1ccc2c(c1)O[C@H](CN(C)C(=O)Cc1cccnc1)[C@@H](C)CN([C@H](C)CO)S2(=O)=O`, the inhibition rises from -1.58% to 9.7%.

Going from `C[C@H](O)C#Cc1ccc2c(c1)O[C@H](CN(C)Cc1ccccn1)[C@H](C)CN([C@H](C)CO)S2(=O)=O` to `CCCN(C)C[C@H]1Oc2cc(C#CCC(C)C)ccc2S(=O)(=O)N([C@H](C)CO)C[C@H]1C`, the inhibition falls from 1.79% to -4.36%.

First: CCCC#Cc1ccc2c(c1)O[C@@H](CN(C)CCC)[C@@H](C)CN([C@H](C)CO)S2(=O)=O
Second: C[C@@H]1CN([C@@H](C)CO)S(=O)(=O)c2ccc(C#CCC3CCCC3)cc2O[C@@H]1CN(C)C
The inhibition of the first is higher: -0.176% for the first, -1.79% for the second.

Compared with `C[C@@H]1CN([C@@H](C)CO)S(=O)(=O)c2ccc(C#CCC3CCCC3)cc2O[C@H]1CN(C)Cc1ccc(C(=O)O)cc1`, `C/C=C/c1ccc2c(c1)O[C@@H](CN(C)C(=O)Cc1ccccc1)[C@H](C)CN([C@@H](C)CO)S2(=O)=O` is lower in inhibition: 0.74% for the first, 0.0005% for the second.

Compared with `C[C@@H]1CCCCO[C@@H](CN(C)C(=O)Nc2ccc(C(F)(F)F)cc2)[C@H](C)CN([C@H](C)CO)C(=O)c2cc(NC(=O)C3CCCCC3)ccc2O1`, `CO[C@@H]1CN(C)C(=O)c2ccc(NC(=O)C3CC3)cc2OC[C@H](C)N(C(=O)c2ccccc2)C[C@@H]1C` is lower in inhibition: 1.02% for the first, 0.146% for the second.

Compared with `O=C(NCC[C@@H]1CC[C@H](NC(=O)C2CC2)[C@@H](CO)O1)c1cc(Cl)cc(Cl)c1`, `CCCNC(=O)C[C@H]1C[C@@H]2c3cc(NC(=O)C4CCOCC4)ccc3O[C@@H]2[C@H](CO)O1` is lower in inhibition: 0.406% for the first, 0.074% for the second.

Compared with `C[C@@H](NC(=O)C[C@@H]1C=C[C@@H](NC(=O)CN2CCOCC2)[C@H](CO)O1)c1ccccc1`, `CO[C@@H]1CN(C)C(=O)c2cc(NS(=O)(=O)c3ccccc3C)ccc2OC[C@@H](C)N(S(C)(=O)=O)C[C@@H]1C` is lower in inhibition: 0.081% for the first, -0.22% for the second.

For `C/C=C/c1ccc2c(c1)O[C@H](CN(C)C(=O)Cc1ccncc1)[C@@H](C)CN([C@@H](C)CO)S2(=O)=O`, the inhibition was 37.6% (active).
With `C[C@@H]1CN([C@H](C)CO)S(=O)(=O)c2ccc(C#CCC3CCCC3)cc2O[C@H]1CN(C)Cc1ccc(C(=O)O)cc1` the inhibition was 45.9% (active).
For `CCCN(C)C[C@@H]1Oc2cc(C#CCc3ccccc3)ccc2S(=O)(=O)N([C@H](C)CO)C[C@@H]1C`, the inhibition was 35.5% (active).
